Assay results: PubChem BioAssay AID485344 (National Center for Advancing Translational Sciences (NCATS), 2010)
In all, about 340,000 compounds went through this assay and about 6,900 (2%) were called active. Rule as the data show it: active = inhibition above about 30%; inactive = below that, where a call was filed. The full list was thinned out, with actives kept by preference.

Each compound was assayed against D(2) dopamine receptor (Homo sapiens) (UniProt P14416) (assay: HTS Assay for Allosteric Antagonists of the Human D2 Dopamine Receptor: Primary Screen for Antagonists). Settings: HEK293 TREx D2 cells, calcium flux, dopamine EC80; at 10 µM; stronger effect = higher value.
Summary of the method: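 Dopamine at EC80 is the agonist stimulus; test compounds precede it by 180 s. Calcium flux read kinetically in a force-coupled, inducible HEK293 T-REx D2 cell line.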
Also: 0% is about no effect.

Sequence of D(2) dopamine receptor (Homo sapiens) (P14416 whole entry, looked up): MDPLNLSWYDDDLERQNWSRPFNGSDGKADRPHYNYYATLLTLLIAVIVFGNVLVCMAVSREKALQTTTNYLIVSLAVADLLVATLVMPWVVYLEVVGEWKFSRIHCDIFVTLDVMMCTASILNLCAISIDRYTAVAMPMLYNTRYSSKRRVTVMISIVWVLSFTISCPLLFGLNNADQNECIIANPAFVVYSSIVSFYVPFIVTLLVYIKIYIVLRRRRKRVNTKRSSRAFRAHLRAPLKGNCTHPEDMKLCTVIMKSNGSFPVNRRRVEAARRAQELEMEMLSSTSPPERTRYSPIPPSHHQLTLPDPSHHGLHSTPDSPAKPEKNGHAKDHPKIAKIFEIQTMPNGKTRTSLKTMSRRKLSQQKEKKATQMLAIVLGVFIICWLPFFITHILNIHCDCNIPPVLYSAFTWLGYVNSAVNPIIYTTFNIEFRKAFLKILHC

Structure (SMILES)	inhibition
Cc1c(NC(=O)CSc2nnc(-c3cccnc3)n2N)c(=O)n(-c2ccccc2)n1C	7.44% (inactive)
Cc1ccc(C(=O)OCC(=O)Nc2ccc(Cl)cn2)cc1S(=O)(=O)N1CCOCC1	-15.2% (inactive)
Cc1oc(-c2ccccc2F)nc1CS(=O)(=O)CC(=O)NCCCN(C)C1CCCCC1	45.2% (active)
COc1cccc(C2=CC(=O)C[C@H](c3ccc(OC)c(OC)c3)C2)c1	9.37% (inactive)
COc1ccc(CN2CC(C(=O)NCCN3CCN(c4ccccc4F)CC3)CC2=O)cc1 (stereo unspecified)	78.4% (active)
COc1ccc(F)c(-c2nc(CN3CCC(c4ccccc4)CC3)c(C)o2)c1	93.5% (active)
COc1ccccc1C(=O)Nc1ccc(OCC(=O)N2CCCCC2)cc1	-21.7% (inactive)
CN(C(=O)COC(=O)c1ccc(Br)o1)c1c(N)n(Cc2ccccc2)c(=O)[nH]c1=O	1.2% (inactive)
Clc1ccc(C[n+]2cc(-c3ccc(Cl)cc3)n3c2CCC3)cc1	44.4% (active)
CC1(C)CC(=O)C=C(c2cccc3c2Oc2ccccc2S3)C1	2.71% (inactive)
COc1ccccc1C1=CC(=O)C[C@H](c2ccc(F)cc2)C1	4.4% (inactive)
COc1cccc(N2CCN(CC(=O)Nc3ccnn3C3CCCC3)CC2)c1	19.5% (inactive)
COc1ccccc1NC(=O)COC(=O)COc1ccccc1F	-3.39% (inactive)
O=C(COc1ccccc1Cl)N1N=C(c2cccs2)CC1c1ccco1 (stereo unspecified)	5.49% (inactive)
Cc1ccc(C)c(OCC(=O)N2CCN(C(=O)c3ccco3)CC2)c1	-1.29% (inactive)
COc1ccc(CC(=O)OC(C)C(=O)Nc2ccc(S(N)(=O)=O)cc2)cc1 (stereo unspecified)	-2.4% (inactive)
NC(=O)c1nsc(C(=O)N(CCCN2CCOCC2)C(C(=O)NC2CCCCC2)c2ccc(Cl)cc2)c1N (stereo unspecified)	30.5% (active)
CCC(c1nnc(SCC(=O)NNC(=O)c2ccccc2)n1Cc1ccccc1)N(C)C (stereo unspecified)	-24.9% (inactive)
O=C(COC(=O)CNC(=O)C1CCCCC1)Nc1cccc(F)c1	-2.8% (inactive)
CC(C)C[C@H](NC(=O)C1CCC(CNC(=O)[C@@H]2CCCN2C(=O)OC(C)(C)C)CC1)C(=O)O (stereo partly specified)	-15.8% (inactive)
O=C(Nc1ncccc1O)c1ccc(S(=O)(=O)N2CCCC2)cc1	-6.12% (inactive)

Structure (SMILES)	inhibition
CC1CN(CCOc2ccccc2[N+](=O)[O-])CC(C)O1 (stereo unspecified)	1.8% (inactive)
O=C(CCCc1ccccc1)NCc1ccccc1	7.76% (inactive)
CC(=O)Nc1ccc(S(=O)(=O)N(CCc2ccccc2)CC(=O)N/N=C/c2ccc(C(=O)O)cc2)cc1	10.8% (inactive)
CCOc1ccc(C(C(=O)NC2CCCC2)N(C(=O)c2snc(C(N)=O)c2N)C2CCCC2)cc1 (stereo unspecified)	-2.16% (inactive)
COc1ccc2cc(C3=CC(=O)C[C@H](c4ccc5c(c4)OCO5)C3)ccc2c1	13.1% (inactive)
N#Cc1cccc(NC(=O)COC(=O)c2ccccc2C(=O)c2ccc(Cl)c([N+](=O)[O-])c2)c1	7.92% (inactive)
O=C1C=C(c2cc(C(F)(F)F)cc(C(F)(F)F)c2)C[C@@H](c2ccc3c(c2)OCO3)C1	8.46% (inactive)
COc1ccccc1-c1sc2ccccc2c1-c1ccc(Br)nc1	7.5% (inactive)
C#CCOCCOCCOCCNc1nc(N2CCN(C(=O)Cn3cc(CCCCN)nn3)CC2)nc(N2CCN(C(=O)[C@H](CCCCN)n3cc(CCC(=O)O)nn3)CC2)n1	-10.9% (inactive)
Cc1cc(CNC(=O)c2cccc([N+](=O)[O-])c2)c2ccccc2n1	49.1% (active)
O=C(NNC(=S)NCc1ccco1)C(c1ccccc1)c1ccccc1	-2.47% (inactive)
COc1cccc(N2CC(NC(=O)c3ccc4ccccc4c3)CC2=O)c1 (stereo unspecified)	34.4% (active)
Cc1ccc(C)c(NC(=O)CN(C)C(=O)c2ccc3ncsc3c2)c1	17.4% (inactive)
CC(C)CCN1CCN(Cc2cn[nH]c2C2CCCCC2)CC1CCO (stereo unspecified)	56.2% (active)
O=C(CN1CCCSc2ccccc21)N1CCN(S(=O)(=O)c2ccccc2)CC1	3.3% (inactive)
NS(=O)(=O)c1ccc(NC(=O)COC(=O)c2cc3ccccc3oc2=O)cc1	-18.7% (inactive)
CCN(CC(=O)Nc1cc(Cl)ccc1C)C(=O)CSCc1ccc(C)cc1	-3.18% (inactive)
CCC(=O)c1ccc(OCC(=O)N(CC)CC2COc3ccccc3O2)cc1 (stereo unspecified)	-1.9% (inactive)
COc1cc(C#Cc2ccc3cc(CCCO)oc(=O)c3c2)cc(OC)c1	7.69% (inactive)
S=C(Nc1cccc(Cl)c1)Nc1ccc2cn[nH]c2c1	-2.72% (inactive)
O=C(CN1CCN(c2ccccc2)CC1)Nc1ccc(F)cc1	13.5% (inactive)

Structure (SMILES)	inhibition
O=C(c1ccc(F)cc1)C1CCN(Cc2cn[nH]c2-c2ccccc2)CC1	56% (active)
CCC(C)C(N=C1NS(=O)(=O)c2ccccc21)C(=O)N1CCC(C)CC1 (stereo unspecified)	17% (inactive)
CSCc1ccc(C(=O)Nc2cc(C)cc(C)c2)cc1	30.3% (active)
CCS(=O)(=O)N1CCC(N2CCN(c3ccccc3)CC2)CC1	73.1% (active)
O=C(c1ccco1)N1CCN(C(=S)Nc2cc(F)cc(F)c2)CC1	-1.02% (inactive)
O=C(COc1ccc([N+](=O)[O-])cc1)Nc1cccc(C(=O)Nc2ccccc2C(=O)O)c1	52% (active)
O=C(OCC(=O)N1CCCC1)c1ccc(Cl)nc1	-5.57% (inactive)
CCn1c(SCC(=O)NCC2CCCO2)nc2ccccc21 (stereo unspecified)	-20.8% (inactive)
CN(CC(=O)Nc1ccc(Cl)c(C(F)(F)F)c1)C(=O)CCC(=O)c1ccccc1	5.01% (inactive)
O=C(CCc1c[nH]c2ccccc12)NCCOc1ccccc1	12.3% (inactive)
Cc1cccc(NS(=O)(=O)c2ccc(C)c(C(=O)NCC(c3ccccc3)N(C)C)c2)c1 (stereo unspecified)	-4.69% (inactive)
O=C(Cn1c(N2CCN(C/C=C/c3ccccc3)CC2)nc2ccccc21)c1ccccc1	47.6% (active)
CC(OC(=O)c1ccc(S(=O)(=O)N2CCOCC2)cc1)c1ccccc1 (stereo unspecified)	-6.07% (inactive)
O=C(NCCc1ccco1)C(=O)NCCC1CCCCN1S(=O)(=O)c1ccccc1 (stereo unspecified)	-16% (inactive)
O=C(NNC(=O)c1cc(S(=O)(=O)N2CCCCC2)ccc1Cl)c1ccccc1O	9.25% (inactive)
NS(=O)(=O)c1ccc(NC(=O)COC(=O)c2ccco2)cc1	38.5% (active)
CCCCn1c(O)c(N=NC(=O)Cn2c(C(F)(F)F)nc3ccccc32)c2ccccc21	16.8% (inactive)
O=C(NC1CCN(Cc2ccccc2)CC1)c1c(F)cccc1F	24.1% (inactive)
CC1Cc2ccccc2N1C(=O)c1cc2sccc2n1Cc1ccccc1 (stereo unspecified)	8.45% (inactive)
